SMILES strings stand for the structures. This is part of a sample that, as a whole, favours compounds with a hit. Of some 83,000 tested, about 20% had one in any assay.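 96-well plates, one dose, 48 hours. Percent growth reported; active if below 10.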 Activity calls are given as the source filed them.

The test relates to A498 renal. Description: NCI-60 one-dose screen, 48 h (100 = growth as untreated, 0 = no growth, -100 = all killed). As to conditions: 10 µM unless noted.
With `C[n+]1ccc(CCc2c[nH]c3ccccc23)cc1`, the growth was 71.9% (inactive).
Take `O=C(CI)NC(=O)NC(=O)NCc1ccccc1`: the growth is 91.2% (inactive).
For `O=C1/C=C/[C@@H](O)[C@@H]2C[C@@H](O)C[C@H]2/C=C/CCC[C@@H](O)CCO1`, the growth was 66.7% (inactive).
With `CC/C=C\C[C@H](O)C/C=C1/C(=O)C=C[C@@H]1C/C=C\CCCC(=O)O` the figure was 90.9% (inactive); with `CCCCNC(=O)c1cc([N+](=O)[O-])cc(C2CCCCC2)c1O`, 21.5% (inactive).
Turning to `CC(=C(c1ccc(OCCN2CCCCC2)cc1)c1ccc(OCCN2CCCCC2)cc1)c1ccc(Cl)cc1`, the growth is -85.9% (active).
As to `S=C(c1ccc2c(c1)OCO2)N1CCN(c2cccc(Cl)c2)CC1`, the growth was 33.3% (inactive).
With `COc1ccc(/C(C)=C(/c2ccc(OCCCN(C)C)cc2)c2ccc(OC(=O)c3ccccc3)cc2)cc1` the figure was 91.5% (inactive).
The same measure for `Cc1c(CC(=S)N2CCOCC2)nnn1-c1cccc(C(F)(F)F)c1`: 102% (inactive); for `COc1cccc(/C=C/C(=O)c2cc3c(N)c(C(=O)Nc4cccc5ccccc45)sc3nc2C)c1`: 4.07% (active).
The same measure for `COc1cc(OC)c2sc(-c3ccc(-n4cncc4-c4cc(OC)c(OC)c(OC)c4)cc3)nc2c1`: 48.5% (inactive).
Regarding `COC(=O)C(Cc1ccccc1)NC(=O)c1ccc(NC(=O)c2[nH]c(C)c(Cl)c2Cl)c(OC(C)C)c1` (centres undefined), the growth is 86.8% (inactive).
The same measure for `O=C(N/N=C\c1cccc([N+](=O)[O-])c1)N/N=C/c1cccc([N+](=O)[O-])c1`: 82.3% (inactive); for `COc1ccccc1N(C(C)=O)C1=C(Cl)C(=O)c2ccccc2C1=O`: 36.2% (inactive).

The values above are taken from PubChem BioAssay (NCI).
